From PubChem BioAssay AID1794842 (National Center for Advancing Translational Sciences (NCATS), 2023)
Out of some 2,800 compounds screened, fewer than 10 were called active. Calls follow the shape of the dose curve; as a rule, active = well fitted curve in the direction sought with a large enough effect; inconclusive = small, poorly fitted or top-dose-only effect, or another doubt; inactive = no such curve, though single readings can be large or run the other way. A selection follows.

Molecular target: Metallo-beta-lactamase type 2 (Klebsiella pneumoniae) (UniProt C7C422)
Test: qHTS to identify inhibitors of the New Delhi Metallo-beta-lactamase (NDM): Meropenem screen against the machine-based learning selections.
Details: Purified NDM-1, meropenem hydrolysis, absorbance 300 nm; series mostly up to 38.4 µM
Text: Assay Submitter (PI): James Inglese Ph.D., Patricia Dranchak Ph.D., Mahesh Aitha Ph.D. Assay Development and Screening Technology Laboratory (ADST) National Center for Advancing Translational Sciences (NCATS), Rockville, MD National Institute of Health (NIH), Bethesda, Maryland The metallo-beta-lactamases (MBL) are a main antibiotic resistance mechanism evolved by bacteria. There is an urgent clinical need for MBL inhibitors to mitigate this growing threat. To support a machine-based learning study, qHTS has been used to experimentally test inhibitors identified by prediction tools.
PROTOCOL TABLE (as described by Inglese et al., 2007) SEQUENCE No. (e.g., 1, 2, 3, etc.); […] (e.g., enzyme, Incubation, Reagent, etc.); VALUE; DESCRIPTION Primary Screen 1; NDM-1; 4 uL of 3 nM enzyme [2 nM final] in 50 mM HEPES (pH 7.0), 1 uM […], 0.01% Tween20; Use BioRaptr to dispense into two sets of Aurora black, clear bottom high base 1536-well plates 2; Compounds; 23 nL; Use Pin Tool (Wako) to transfer DMSO control and library compounds in DMSO 3; Incubate; >30 min 4a; Reagent; 2 uL of 50 uM nitrocefin [16.7 uM final] to one set of assay plates 4b; Reagent; 2 uL of 150 uM meropenem [50 uM final] to second set of assay plates 5a; Incubate; 15 min 5b; Incubate; 30 min 6a; Detector; Absorbance at 485 nm (bandwidth = 5 nm, 25 flashes/well) on Tecan Infinity 6b; Detector; Absorbance at 300 nm (bandwidth = 5 nm, 25 flashes/well) on Tecan Infinity NOTES (numbers refer to sequence above) 1; Column 1 of each plate received assay buffer without enzyme and columns 2-48 received enzyme for a final assay concentration of 2 nM. 2; Control plate contained DMSO in columns 1, 2, 3, and 4. 3; Compound interaction with enzyme. 4; Nitrocefin and meropenem substrates were prepared in the same assay buffer as step 1 for a final assay concentration of 16.7 uM and 50 uM, respectively, and added to all wells across respective sets of assay plates. 5; Default reader settings were applied for absorbance read at 485 nm (nitrocefin) or 300 nm (meropenem), bandwidth = 5 nm, 25 flashes/well. References: Inglese J, Shamu CE, Guy RK. 2007. Reporting data from high-throughput screening of small-molecule libraries. Nat Chem Biol. doi:10.1038/nchembio0807-438 Yasgar A, Shinn P, Jadhav A, Auld D, Michael S, Zheng W, Austin CP, Inglese J, Simeonov A. 2008. Compound Management for Quantitative High-Throughput Screening. J Lab Autom 13:79 - 89. doi:10.1016/j.jala.2007.12.004

Chain of Metallo-beta-lactamase type 2 (Klebsiella pneumoniae) (C7C422 whole entry, looked up): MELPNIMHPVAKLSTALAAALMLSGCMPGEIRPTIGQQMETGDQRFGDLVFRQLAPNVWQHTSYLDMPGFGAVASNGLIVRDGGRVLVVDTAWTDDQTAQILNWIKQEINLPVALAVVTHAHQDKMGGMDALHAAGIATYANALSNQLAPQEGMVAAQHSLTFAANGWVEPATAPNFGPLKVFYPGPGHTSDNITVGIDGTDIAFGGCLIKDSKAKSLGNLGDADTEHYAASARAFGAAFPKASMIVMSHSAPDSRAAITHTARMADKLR

outcome, inactive:
COc1ccc(C2Cn3nnc(C(=O)N4CCN(C(=O)c5cc(F)ccc5Cl)CC4)c3CO2)cc1 (stereo not given)
Cc1ccccc1Nc1cnc2ccc(-c3cccc(CO)c3)nn12
COc1ccccc1C(O)c1nc(Nc2ccncc2)n[nH]1 (stereo not given)
OC[C@]12CCCN[C@@H]1CCN(Cc1cccc(-c3ccccn3)c1)C2
COC(=O)c1ccc2c(c1)nc1n2[C@@H](CNC(=O)NC2CCCCC2)COC1
COc1cccc(CN[C@@H]2CCC[C@@H](C(=O)NC3CCOCC3)CC(=O)N(C)C2)c1
COCCNC(=O)[C@H]1CCC[C@H]1NC(=O)c1ccc(OC)cc1
CCS(=O)(=O)N1CCC(Cc2nc(-c3cccnc3)n[nH]2)C1 (stereo not given)
C=CCc1cc(C2CC(=O)Nc3[nH]ncc32)cc(OCC)c1OC (stereo not given)
O=C1CC(c2ccccc2)N(C(=O)C2CC2)CCCN(C(=O)NCc2ccccc2)CCN1 (stereo not given)
O=C(NC[C@H]1OC[C@@H](NCc2cnc[nH]2)[C@@H]1O)C1CCCC1
COc1cccc(-c2cnc3[nH]cc(CC(=O)NCc4cccnc4)c3c2)c1
Cn1ccc(NC(=O)c2cnc3c(c2)N([S+](=O)([O-])c2cccnc2)CCC3)n1
CCOc1cc(=O)n2c(c1C(=O)N1CCN(c3ccc(F)cc3)CC1)CCCC2
CC1=C[C@@H](CNC(=O)Cc2ccccc2)[C@H](C(C)C)C[C@H]1Cc1nc2ccncc2[nH]1
Oc1ccccc1CN1CCNc2cnc(-c3ccccc3)cc2C1
CN1C(=O)[C@@H]2C[C@@H](O)CN2C2(CN(CC3CCCCC3)C2)C1=O
O=C(O)c1cccc(CN2CCN(c3ccc4nccn4n3)CC2)n1
CCn1ccc(C(=O)N2CC(c3nnc(-c4ccc(C)cc4)o3)C3(CCOCC3)C2)n1 (stereo not given)
O=C(Nc1ccsc1)N[C@H]1C[C@H]2C(=O)NC[C@@H](CCC(=O)N3CCCCC3)N2C1
O=C(Cc1ccccc1F)N1CCC(Oc2ncccc2C(=O)N2CCCCC2)C1 (stereo not given)
CC1=C[C@@H](CNCc2ccncc2)[C@H](C(C)C)C[C@H]1Cc1nnc(-c2ccc(C)cc2)o1
Cc1ccccc1-c1[nH]nc2ncc(-c3ccccc3O)nc12
CN1CCCC2(CCN(S(=O)(=O)c3ccc(F)c(F)c3F)C2)C1=O (stereo not given)
CN1CCC(N2CCC[C@H]2C(=O)NCc2cc3n(n2)CCCNC3)CC1
O=C(O)C1(Oc2ccc3ccccc3c2)CCN(Cc2ccsc2)CC1
COc1cccc(CN2CCCC3(CCN(C(=O)c4ccc(OC)nc4OC)C3)C2)c1 (stereo not given)
COc1ccc(-c2noc([C@@H]3C[C@@H](O)CN3Cc3ncc[nH]3)n2)cc1
CC(C)(O)CCc1cccc(C(=O)NCCNc2cccnc2)c1
COc1cccc(S(=O)(=O)N2C[C@@H](C)[C@](O)(C3CCC3)C2)c1
O=C(O)[C@@H]1CN(C(=O)c2ccc(=O)[nH]c2)C[C@H]1c1ccc2c(c1)OCO2
COC[C@H]1CCCN1Cc1nc(C2(O)CCN(Cc3ccccc3O)CC2)cs1
O=C(NCc1ccccc1)N1CCCCC1c1nc(-c2cnccn2)n[nH]1 (stereo not given)
CN1CC2(CCN(C(=O)c3ccccc3-c3nn[nH]n3)CC2)CC1C(=O)O (stereo not given)
Nc1ccsc1C(=O)N[C@H](Cc1ccncc1)C1CC(O)C1 (stereo not given in full)
O=C(NC[C@H]1O[C@@H](CC(=O)N2CCOCC2)[C@H](O)[C@@H]1O)Nc1ccc(F)cc1F
CCn1nc(C)cc1C(=O)N1CCOC[C@H](Oc2cccnc2)C1
O=c1n(-c2ccc([N+](=O)[O-])cc2)nc2n1CCN(Cc1cccc3ccccc13)C2
Cn1cccc1C(=O)N1CC[C@H](NC(=O)NC2CCCCC2)[C@H]1C(=O)N1CCC[C@@H]1C(N)=O
N#Cc1ccc(C(=O)N2C[C@@H]3C[C@H](C2)c2c(/C=C/c4ccc(Cl)cc4)ccc(=O)n2C3)cc1
NC(=O)C1(N2CCCCC2)CCN(Cc2cc3n(n2)CCNC3)CC1
CC(C)(CO)CNC(=O)c1cnc2c(c1)N([S+](=O)([O-])c1cccnc1)CCC2
Cc1nn(C)c2ncc(C(=O)O)c(NC3CC(c4cc(=O)[nH]cn4)C3)c12 (stereo not given)
Oc1cccc(CN2CCCC23CCN(c2ccc(C(F)(F)F)cn2)CC3)c1
O=C(O)CCC(=O)N[C@H]1CCN2C(=O)c3cc(-c4ccc(Cl)cc4)ccc3NC(=O)[C@H]12
